In PubChem BioAssay (EPA / NIEHS):
Records with an inconclusive call do not appear. The source made the active and inactive calls. Rule for the calls: active = hit-call score of the fitted dose curve at least 0.9, where 1 is the maximum; inconclusive = response in the unintended direction; inactive = score below 0.9.

target: human Caspase 10 (CASP10), CASP10 (gene 843) (UniProt Q92851); test: NVS_ENZ_hCASP10: NovaScreen (NVS) Enzymatic Assay for human Caspase 10 (CASP10) (AID 2283133)
Protocol: NVS_ENZ_hCASP10 is a biochemical, single-readout assay that uses extracted gene-proteins from E. coli in a cell-free assay. Measurements were taken 1 hour after chemical dosing in a 96-well plate.NVS_ENZ_hCASP10 is one of one assay component(s) measured or calculated from the NVS_ENZ_hCASP10 assay. It is designed to make measurements of enzyme activity, a form of enzyme reporter, as detected with fluorescence intensity signals by Fluorescence technology.Data from the assay component NVS_ENZ_hCASP10 was analyzed into 1 assay endpoint. This assay endpoint, NVS_ENZ_hCASP10, was analyzed in the positive analysis fitting direction relative to DMSO as the negative control and baseline of activity. Using a type of enzyme reporter, loss-of-signal activity can be used to understand changes in the enzymatic activity as they relate to the gene CASP10. Furthermore, this assay endpoint can be referred to as a primary readout, because this assay has produced multiple assay endpoints where this one serves a enzymatic activity function. To generalize the intended target to other relatable targets, this assay endpoint is annotated to the protease intended target family, where the subfamily is cysteine protease.
Binding assays used specific radioligands (tritiated, iodinated) with non-radioactive competitive displacement ligands in agonist or antagonist protocols (as indicated) and various reference compounds and inhibitors to titrate specific binding to receptors and transporters. Most enzyme assays (CYPs, kinases, phosphatases, proteases, HDACs) used recombinant protein and specific substrates (fluorescence mostly, some colorimetric and radioactive) and inhibitors, followed by a biochemical separation of substrate and product. All assays for the biochemical HTS were initially run in duplicate at a single concentration (10 uM for CYP450 assays and 25 uM for all others). Assay-chemical combinations meeting a pre-defined threshold (e.g., 30% inhibition and other criteria defined below) were then run in singleton concentration-response format with maximum concentration of 20 uM for CYPs and 50 uM for all others. Each assay was run with positive and negative controls, and concurrent controls on every plate. The follow-up (secondary) screen tested active chemical-pairs in concentration series, as well as a few additional assays not tested in the primary screen, some selected negative inactives, and several cases re-run in the concentration series for confirmatory purposes.

human Caspase 10 (CASP10), CASP10 (gene 843), sequence (Q92851 whole entry, looked up): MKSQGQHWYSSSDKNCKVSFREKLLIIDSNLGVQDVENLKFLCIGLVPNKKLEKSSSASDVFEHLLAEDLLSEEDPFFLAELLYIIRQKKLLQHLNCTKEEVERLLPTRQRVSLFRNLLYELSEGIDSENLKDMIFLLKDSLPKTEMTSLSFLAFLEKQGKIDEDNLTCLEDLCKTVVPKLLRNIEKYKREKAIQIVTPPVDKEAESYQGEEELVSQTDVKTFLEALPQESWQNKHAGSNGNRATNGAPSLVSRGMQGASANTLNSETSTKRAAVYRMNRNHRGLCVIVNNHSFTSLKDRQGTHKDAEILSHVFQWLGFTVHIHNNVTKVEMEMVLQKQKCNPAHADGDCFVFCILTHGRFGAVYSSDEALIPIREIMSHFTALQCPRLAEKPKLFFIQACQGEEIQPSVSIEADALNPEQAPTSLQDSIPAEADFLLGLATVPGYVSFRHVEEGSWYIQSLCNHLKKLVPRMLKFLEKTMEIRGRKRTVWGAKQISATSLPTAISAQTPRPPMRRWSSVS

| Compound | outcome | AC50 |
| --- | --- | --- |
| CCN(Cc1cccc(S(=O)(=O)O)c1)c1ccc(C(=C2C=CC(=[N+](CC)Cc3cccc(S(=O)(=O)O)c3)C=C2)c2ccccc2S(=O)(=O)[O-])cc1 | inactive | – |
| O=C1CCC(C2CCCCC2)CC1 | inactive | – |
| Cc1c2ccccc2c(C)c2c1ccc1ccccc12 | inactive | – |
| CN1C(=O)CC[C@H]1c1cccnc1 | inactive | – |
| CN(C)c1ccc(C(=C2C=CC(=[N+](C)C)C=C2)c2ccc(N(C)C)cc2)cc1 | inactive | – |
| S=C(S)NCCNC(=S)S.[Mn+2].[S-]C([S-])=NCCN=C([S-])[S-].[Zn+2] | inactive | – |
| Oc1cc2ccccc2c2ccccc12 | – | 11.1 µM (active) |
| C[Si]1(C)O[Si](C)(C)O[Si](C)(C)O[Si](C)(C)O1 | inactive | – |
| O=C(O)CCCCC(=O)O | – | 11.4 µM (active) |
| CN1C(=O)N(c2ccccc2Br)Cc2cnc(Nc3ccc4c(c3)OCC(CO)O4)nc21 (stereo not given) | inactive | – |
| CCCCCCCCCCCCCCOS(=O)(=O)O | inactive | – |
| Cc1oc(-c2ccccc2)nc1CCOc1ccc(C[C@H](Nc2ccccc2C(=O)c2ccccc2)C(=O)O)cc1 | inactive | – |
| CCCCCCCCCCCCCCCCOS(=O)(=O)O | inactive | – |
| O=C(O)c1[nH]n(-c2ccc(S(=O)(=O)O)cc2)c(=O)c1N=Nc1ccc(S(=O)(=O)O)cc1 | inactive | – |
| COc1ccc2c(c1)c(CC(=O)O)c(C)n2C(=O)c1ccc(Cl)cc1 | inactive | – |
